Assay results as given in ChEMBL document CHEMBL4513216, “Probing the Open Global Health Chemical Diversity Library for Multistage-Active Starting Points for Next-Generation Antimalarials” (ACS Infect Dis, 2020).
Among all 69,000 compounds or so, about 8,600 (12%) showed an effect of 50% or more. Many of the other results were omitted from the sample, so strong results are more common in it than they were.

What follows are compounds tested on Plasmodium berghei (assay: Screen against P. berghei liver stage (PbLuc), transformed with Luciferase, at 10uM). Conditions: tested at 10 uM.
Format: functional, HepG2

| Structure (SMILES) | INHIBITION [%] |
| --- | --- |
| CNC(=O)c1cccc(CNC(C)c2ccc(F)cc2N(C)C)c1 (centres undefined) | 66.8 |
| Cc1cnc(N2CCC3(CCCN3C(=O)c3ccco3)CC2)nc1 | 60.5 |
| CCN(CC)Cc1cn2c(n1)CN(Cc1c(C)noc1C)CC2 | 16.6 |
| CCC(C)NC(=O)CS(=O)(=O)Cc1cc(Cl)c2c(c1)OCCCO2 (centres undefined) | -58.7 |
| NC(=O)C1CCN(C(=O)c2ccn(-c3cccc(Cl)c3)n2)C1 (centres undefined) | -1.14 |
| Cc1sc2c(C3CCCNC3)nc(Nc3cccc(F)c3)n2c1C (centres undefined) | 36.5 |
| Cc1cnn(C2CCCN(C(=O)CCNS(C)(=O)=O)C2)c1 (centres undefined) | 19.2 |
| Cc1cccc(N(CC(=O)N2CCCCC2)C(=O)C2CCCO2)c1 (centres undefined) | -84.1 |
| Cc1nc(N2CCC(C)CC2)ncc1-c1cc(O)nc(N2CCCC2)n1 | 53.2 |
| CC/N=c1\nc(NCC)nc2n1C(O)(Nc1cc(C)ccc1C)CS2 (centres undefined) | -21.3 |
| O=C(c1ccncn1)N1CCC[C@]2(C[C@@H](OCc3ccccn3)CO2)C1 | 43.9 |
| CCS(=O)(=O)c1ccccc1N1CCC(NC(=O)NC2CCCC2)CC1 | -28.9 |
| COCC1CN(C(=O)Cc2ccccn2)Cc2ncnn2C1 (centres undefined) | 64.9 |
| Cc1ccc(CN2CCN(C3CCC3)CC2CCO)o1 (centres undefined) | 46.6 |
| CN(C)C(=O)c1cccc(Nc2cnn(C)c2)c1 | 33.5 |
| O=C(c1cccc(F)c1)N1CC[C@H]2[C@H]1CCN2CC1CCOCC1 | 59 |
| CS(=O)(=O)NCCCN1CCCCC1c1cc2ccccc2[nH]1 (centres undefined) | 52 |
| CC1(C)CNC(=O)CN(C(=O)COc2ccccc2)C1 | 55.5 |
| CN1CCCCC(C2CCN(S(=O)(=O)c3cn(C)cn3)CC2)C1=O (centres undefined) | -23.4 |
| Cc1c(C(=O)O)sc2nc(Cc3ccccc3)nc(N)c12 | -2.27 |
| O=C([C@H]1CCCO1)N1CCc2ncc(CN3CCOCC3)n2CC1 | 22.9 |
| O=C(CCNC(=O)c1ccoc1)Nc1ccccc1F | 21.9 |
| Cc1ncccc1CNc1ccc(OCCO)nc1 | -89.9 |
| CC(C)Oc1ccc(Cl)c(C(=O)N2CCN(CCO)CC2)n1 | 33.3 |
| NC(=O)C1(CCCc2cccnc2)CCCN(c2ncccn2)C1 (centres undefined) | 0.932 |
| CCc1oc(C(=O)N(C)Cc2nonc2C)cc1CN(CC)CC | 35.7 |
| CN1CCN(CC2CC2)C(=O)C12CCN(C(=O)c1ccnnc1)CC2 | 5.63 |

| Structure (SMILES) | INHIBITION [%] |
| --- | --- |
| CN(C)CCOCC1CN(C(=O)c2ccnnc2)Cc2ccnn2C1 (centres undefined) | 39.8 |
| O=C(Cc1ccc(F)cc1)N1CCn2cc(Cn3cncn3)nc2C1 | -13.2 |
| CCc1nc(C)c(C(=O)NCCNc2cnccn2)s1 | 4.88 |
| O=C(CC1CC2(CCN(CC3CC3)CC2)c2ccccc21)NC1CCC1 (centres undefined) | 34.4 |
| CN(C)C(=O)COc1ccccc1CN1CCCC2(C1)CN(C)C(=O)O2 (centres undefined) | 57.5 |
| O=C(O)c1cc2c(nc1O)CC(c1cccs1)CC2=O (centres undefined) | -6.32 |
| Cc1cc(N2CCC(N(C)C(=O)c3cccs3)CC2)nc(C)n1 | 22 |
| Cn1ccnc1CN1CCc2ncnc(N3CCCC3)c2CC1 | -78.5 |
| Cc1nnn2c1COC(CNCc1ccncc1)C2 (centres undefined) | 39.3 |
| Cc1nc(C)c(C(=O)N2CCCC(c3cnccn3)C2)s1 (centres undefined) | 11.1 |
| Cc1ccc(-c2nnc(CNCCn3cc(C)cn3)o2)cc1 | 14.4 |
| CCS(=O)(=O)CC(=O)NC(C)c1ccc(F)cc1F (centres undefined) | 47.5 |
| O=C1C(NS(=O)(=O)c2ccc(F)c(F)c2)CCN1Cc1ccccc1 (centres undefined) | 21.5 |
| CCN(C(=O)CN1CCn2c(nnc2C2CC2)C1)C1=CCCCC1 | 51.2 |
| Cc1noc(C)c1CN1CCC(N(C)Cc2nnc(C3CC3)n2C)C1 (centres undefined) | 19.2 |
| c1ccc(COC2C[C@@H]3CN(Cc4cncnc4)C[C@@H]3C2)cc1 (some centres undefined) | 28 |
| CCCSc1ncccc1C(=O)NCc1ccc(S(N)(=O)=O)cc1 | -7.29 |
| CN1CCCC2(CC1)CCN(C(=O)CCc1ccccc1F)CC2 | 80 |
| CN1CCC2(C=C(C(=O)N3CCCC3)c3ccccc32)CC1 | 26.4 |
| Cc1nc(O)cc(CN2CC=C(c3cnn(C(C)(C)C)c3)CC2)n1 | -33.2 |
| c1coc(-c2[nH]c3ncccc3c2CN2CCCOCC2)c1 | 50.1 |
| O=C(COc1ccc(Cl)cc1)N1CCOCC1c1ncon1 (centres undefined) | 55.4 |
| O=C(CCn1ncc2c(Cl)cccc21)NCCCn1cccn1 | -2.28 |
| COCc1nc(CNC2CCCc3c2cnn3C(C)(C)C)cs1 (centres undefined) | 2.02 |
| CCc1nnc(Nc2cccc(C3CCN(C(=O)CNC)CC3)n2)s1 | -17.7 |
| CN(C[C@@H]1CCC[C@@H]2CN(c3ncccn3)C[C@@H]21)C1CC1 | 38.3 |
| CC(C)N1CCC2(CC1)CC(NS(C)(=O)=O)c1ccccc1O2 (centres undefined) | -12.2 |
